Source: PubChem BioAssay (National Center for Advancing Translational Sciences (NCATS))
Most compounds without a hit are left out; they make up all but 11% or so of the library.
G9a inh: blocks human histone lysine methyltransferase G9a; Q96KQ7; G9a H3K9 monomethylation, AlphaScreen, 2 h; Potency, µM (doses to about 102 µM), for inactives: top-dose activity, negative = inhibition, most hits filed as inhibitors; 350,000 tested, 8.8% active; also: % is scaled to controls: 0 for no effect and ±100 for the full control effect; nearly all actives have a fitted effect of over 75% in size
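Using a bead-based AlphaScreen, monomethylated H3K9 product from 2 h room-temperature reactions (G9a 20 nM, peptide 500 nM, SAM 20 uM) was detected with 0.5 ug/mL rabbit anti-H3K9me1 antibody.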
HP1b binding inh: blocks HP1-beta chromodomain binding to methylated histone tails; P83916; AlphaScreen HP1-beta / biotin-H3K9me3 peptide binding; Potency, µM (top dose mostly 114 µM), without a hit: top-dose activity change, negative = inhibition, usual class: inhibitors; 390,000 tested, 0.56% active; also: nearly all actives have a fitted effect of over 70% in size
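AlphaScreen: HP1-beta (50 nM) preformed 30 min with biotin-H3(1-18)K9me3 peptide (50 nM) in PBS pH 7.4, 0.01% Tween-20. Compound added for 30 min at RT, then streptavidin donor/nickel chelate acceptor beads (10 ug/mL) for 30 min.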
L3MBTL1 inh: inhibitors of human L3MBTL1 | Q9Y468 | 230,000 tested, 0.66% active | AlphaScreen L3MBTL1–H3K9me1 peptide binding | Potency, µM (doses to about 57.1 µM), for inactives: top-dose activity, negative = inhibition, hits mostly inhibitors; also: % is scaled to controls: 0 for no effect and ±100 for the full control effect; nearly all actives have a fitted effect of over 60% in size
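AlphaScreen proximity signal between nickel-chelate acceptor and streptavidin donor beads (final 10 ug/mL) reports binding of 50 nM L3MBTL1 to 75 nM biotin-H3 K9me1 peptide; complex incubated with compounds 30 min at room temperature; cefsulodin titration as control.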
BAZ2B inh: inhibitors of human BAZ2B bromodomain; Q9UIF8; AlphaScreen BAZ2B-H3K14Ac peptide displacement; Potency, µM (doses to about 114 µM), inactives show at the top dose activity change, negative = inhibition, hits mostly inhibitors; 360,000 tested, 4.4% active; AID 504333; also: % is scaled to controls: 0 for no effect and ±100 for the full control effect; nearly all actives have a fitted effect of over 60% in size
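AlphaScreen displacement of biotin-H3(5-23)K14Ac peptide (50 nM final) from BAZ2B (50 nM final) in PBS pH 7.4, 0.01% Tween-20; complex preformed 30 min RT, then compounds (top 110 uM) 30 min RT, beads 20 min dark.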
JMJD2A Tudor inh: blocks the human JMJD2A Tudor domain; O75164; AlphaScreen JMJD2A-Tudor / H3K4me3 peptide binding; Potency, µM (doses to about 114 µM), for inactives: top-dose activity change, negative = inhibition, usual class: inhibitors; 390,000 tested, 4.4% active; AID 504339; also: % is scaled to controls: 0 for no effect and ±100 for the full control effect; nearly all actives have a fitted effect of over 50% in size
Target sequence (O75164 whole entry, looked up, the tested form may be a part): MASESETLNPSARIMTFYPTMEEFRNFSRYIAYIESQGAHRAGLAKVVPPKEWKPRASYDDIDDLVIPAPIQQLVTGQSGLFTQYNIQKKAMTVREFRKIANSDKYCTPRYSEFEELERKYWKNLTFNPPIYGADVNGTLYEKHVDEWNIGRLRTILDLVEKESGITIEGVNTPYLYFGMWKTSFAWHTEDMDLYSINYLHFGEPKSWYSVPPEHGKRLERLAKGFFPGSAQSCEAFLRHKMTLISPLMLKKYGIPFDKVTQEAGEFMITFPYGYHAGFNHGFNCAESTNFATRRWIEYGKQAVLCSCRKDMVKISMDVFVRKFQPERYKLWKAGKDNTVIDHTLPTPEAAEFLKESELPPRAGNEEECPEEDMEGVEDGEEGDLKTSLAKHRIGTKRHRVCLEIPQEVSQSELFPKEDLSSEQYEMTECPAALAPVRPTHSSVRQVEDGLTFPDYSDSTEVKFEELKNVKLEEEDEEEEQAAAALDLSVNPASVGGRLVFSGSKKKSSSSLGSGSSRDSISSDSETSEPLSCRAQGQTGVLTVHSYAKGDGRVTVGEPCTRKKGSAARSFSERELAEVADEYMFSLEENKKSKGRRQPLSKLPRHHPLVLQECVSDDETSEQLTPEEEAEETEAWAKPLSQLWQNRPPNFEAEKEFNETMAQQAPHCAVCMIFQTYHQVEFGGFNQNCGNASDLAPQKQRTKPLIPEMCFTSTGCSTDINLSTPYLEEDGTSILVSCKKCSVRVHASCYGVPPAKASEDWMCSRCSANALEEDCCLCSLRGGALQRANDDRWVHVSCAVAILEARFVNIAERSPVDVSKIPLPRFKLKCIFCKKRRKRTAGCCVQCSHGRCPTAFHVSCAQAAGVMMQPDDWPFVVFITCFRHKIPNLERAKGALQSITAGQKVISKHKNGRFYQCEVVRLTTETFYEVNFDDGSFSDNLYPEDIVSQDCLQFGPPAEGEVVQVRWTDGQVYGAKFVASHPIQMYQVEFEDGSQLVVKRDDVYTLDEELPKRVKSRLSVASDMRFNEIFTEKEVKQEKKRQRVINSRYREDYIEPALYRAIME
* = called active by the depositor; ? = inconclusive; / = not tested or not shown; ! = not confirmed by another sample; [ ] = another dose, or the depositor's remark. Calls follow the shape of the dose curve; as a rule, active = well fitted inhibition curve with a large enough effect; inconclusive = small, poorly fitted or top-dose-only effect; inactive = no such curve, though single readings can be large or run the other way. Potency is read from the fitted curve at half-maximal effect.

SMILES	G9a inh	HP1b binding inh	L3MBTL1 inh	BAZ2B inh	JMJD2A Tudor inh
Cc1cc(C)c2nc(N(CCCN(C)C)C(=O)c3ccc(S(=O)(=O)N4CC(C)OC(C)C4)cc3)sc2c1 (stereo not drawn)	?	16%	-4%	2%	-9%
Cc1cc(O)c(C(C)C)cc1NC(=O)c1ccccc1Cl	18%[59 µM]	26%	-4%	2%	-7%
CCOc1cccc(N)c1	2%[0.501 µM]	25%	-3%	13%	-12%
O=C(CSc1nnc(-c2cccnc2)o1)Nc1cccc(Cl)c1	45µM*	29%	/	-8%	-8%
CN(C)CCCN(C(=O)c1ccc(S(=O)(=O)N2CCc3ccccc3C2)cc1)c1nc2c(F)cccc2s1	-12%	35%	/	-9%	-7%
Nc1nonc1-c1nc2ccccc2n1CC(=O)Nc1ccccc1C(=O)O	37%[59 µM]	27%	/	6%[57.1 µM]	-6%
N#CC1=C(N)OC2=C(CCC/C2=C/c2ccoc2)C1c1ccoc1 (stereo not drawn)	16µM*	/	16µM*	?	/
OCCc1c[nH]c2ccccc12	1%[12.7 µM]	17%	/	-8%	-8%
Cc1cc(S(=O)(=O)NCCc2csc(-c3cccc(F)c3)n2)ccc1F	11%[59 µM]	21%[57 µM]	/	24%	-2%
COc1ccc(/C=N/Nc2nncc3ccccc23)cc1	?	27%	-6%	25µM*	28µM*
COc1ccc(C)cc1NC(=O)CSc1nnc(-c2cc(C)[nH]n2)n1N	-5%[0.0925 µM]	42%	/	-3%	-18%
COc1ccc(OC)c(C2C(C(=O)c3cccs3)=C(O)C(=O)N2CCN(C)C)c1 (stereo not drawn)	50µM*	24%	2%	12%	-24%
COc1ccc2nc(NC(=O)CSc3nc(SC)ns3)sc2c1	20µM*	17%	3%	-9%	-8%
COc1ccc(-c2cc(C3C4C=CCC(C)C4C(=O)N3Cc3ccccc3)ccc2F)cc1 (stereo not drawn)	/	13%	/	/	-16%
Cc1nn2c(C)c(C(=O)Nc3ccccc3)cnc2c1C#N	16µM*	13%	/	-1%	-12%
COc1cc(NC(=O)Cn2cc(C(=O)c3ccc(F)cc3)c(=O)c3ccc(C)nc32)cc(OC)c1	-15%[59 µM]	31%	/	9%[57.1 µM]	-14%
CC(C)CNC(=O)c1cc(S(=O)(=O)N2CCOCC2)ccc1N1CCCC1	7%	17%	/	-1%	-6%
Nc1nc(=S)c2ncn(C3CCCC3)c2[nH]1	19%[0.501 µM]	?	4%	?	50µM*
CC(C)CCCCCCNC(=S)Nc1ccc(S(=O)(=O)N2CCOCC2)cc1	0.89µM*	-3%	-3%	0%	-31%
Cc1occc1-c1n[nH]c(=S)n1-c1ccccc1	5µM*	25%	9%	-7%	7.1µM*
COC(=O)C1=C(C)N(Cc2cccnc2)C(=O)C1	14µM*	32%	11%	2%	-20%
COc1ccc(CNC(=O)CN2CCN(c3cccc(C)c3C)CC2)cc1	44%	56%	/	-1%	-14%
Cc1cc(C(=O)NNc2ccc(C(C)C)cc2)n(C(C)(C)C)n1	7.9µM*	21%	/	?	?
CO[C@H]1C[C@@H]2CC[C@@H](C)[C@@](O)(O2)C(=O)C(=O)N2CCCC[C@H]2C(=O)OC([C@H](C)C[C@@H]2CC[C@@H](O)[C@H](OC)C2)CC(=O)[C@H](C)/C=C(\C)[C@@H](O)[C@@H](OC)C(=O)[C@H](C)C[C@H](C)/C=C/C=C/C=C/1C (stereo partly drawn)	25µM*!	/	/	/	/
CC1(C)CC(=O)N(CC(=O)NCc2ccccc2)c2ccccc2S1(=O)=O	18%[59 µM]	35%	8%	-6%	-6%
SMILES	G9a inh	HP1b binding inh	L3MBTL1 inh	BAZ2B inh	JMJD2A Tudor inh
Cc1nc2n(n1)C(c1ccccc1)C1=C(CC(c3ccco3)CC1=O)N2 (stereo not drawn)	45µM*	13%	-6%	18%	-19%
CC1(C)Oc2ccc3ccc(=O)oc3c2/C(=C/N)C1=O	-36%	-2%	-10%	-37%	-27%
Cc1nc(N2CCCC2)c2c(C(=O)Nc3cccc(Cl)c3)c(C)oc2n1	-11%[59 µM]	53%	/	0%[57.1 µM]	-12%
CN1c2ccsc2/C(=N/Nc2ccc(F)cc2)CS1(=O)=O	14µM*	?	-18%	?	25µM*
CC1=C(C(=O)OCc2ccccc2)C(c2ccc(C(C)(C)C)cc2)NC(=O)N1CCCCCC(=O)O (stereo not drawn)	45µM*	-8%	-10%	50µM*	-28%
NC(=O)N/N=C/c1ccc(-c2cccc(C(F)(F)F)c2)o1	-31%	21%	4%	-34%	-23%
Cc1nnc(NC(=O)c2ccccc2)s1	-5%[59 µM]	31%	/	-2%	-19%
COc1cc(-c2cc(C(=O)Nc3cccc(S(=O)(=O)N(C)C)c3)c3ccccc3n2)cc(OC)c1OC	1%	16%	/	1%	-4%
COc1ccc(NC(=S)NNC(=O)c2cccs2)cc1	40µM*	7%	8%	-2%	-11%
COc1ccccc1-n1c(SCC(=O)N2CCCC2)nnc1-c1ccccc1	2%[12.7 µM]	15%	/	0%	-13%
Clc1ccccc1N=Nc1ccccn1	/	-21%	/	/	?
O=C(COc1ccccc1[N+](=O)[O-])Nc1cc(Cl)ccc1C(=O)O	5%	27%	8%	0%	-22%
CC[C@@]12CCCN3CCc4c(n(c5ccccc45)[C@](O)(C(=O)OC)C1)C32 (stereo partly drawn)	-26%[2.33 µM]	/	/	/	/
CCOC(=O)C1/C(=N\O)CC(C)(O)C(C(=O)OCC)C1c1ccc(N(C)C)cc1 (stereo not drawn)	18µM*	15%	/	79µM*	-36%
Cc1cc(C)nc(NNS(=O)(=O)c2ccc(F)c(Cl)c2)n1	?	15%	-5%	79µM*	-31%
O=C(Cn1ncc(Cl)c(Cl)c1=O)Nc1ccc2c(c1)OCO2	?	28%	4%	-20%	-19%
O=C1c2ccccc2C(=O)C1c1ccc(Cl)cc1	45µM*	9%	/	?	-19%
O=[N+]([O-])c1cc2c(cc1/C=N/n1c(-c3ccccc3)n[nH]c1=S)OCO2	1.4µM*	?	-26%	?	4µM*
CCOc1ccc(CCNC(=O)CCS(=O)(=O)c2ccc(Br)cc2)cc1OCC	-12%	32%	/	-13%	-11%
CC1(C)SC(=S)N(NC(=O)Nc2ccccc2)C1N(O)C(=O)Nc1cccc2ccccc12 (stereo not drawn)	11µM*	26%	-11%	?	?
CC(NCCOCCOc1ccccc1)c1ccccc1 (stereo not drawn)	9%[59 µM]	32%	3%	0%	13%
COCCNCc1cc(C)n(-c2cc(S(=O)(=O)N3CCOCC3)ccc2N2CCCC2)c1C	/	-37%	/	/	5µM*
